Tau fluor counter: Counterscreen qHTS for Inhibitors of Tau Fibril Formation, Fluorescence Polarization. tau K18 P301L Alexa594 fluorescence, heparin fibrillization. AID 1463, 2008. Potency, µM (highest dose often 57.7 µM). actives 0.93% (n = 280,000); note: nearly all actives have a fitted effect of over 55% in size
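Human K18 P301L tau (15 uM unlabeled plus 0.24 uM Alexa 594-labeled, final) in 100 mM sodium acetate pH 7 was mixed with compound and 20 uM heparin and incubated 6 hr at 37 C.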
Tau FP inhib: qHTS for Inhibitors of Tau Fibril Formation, Fluorescence Polarization | Microtubule-associated protein tau (Homo sapiens), P10636 | Potency, µM (highest dose often 57.7 µM), actives largely listed as inhibitors | K18 P301L tau heparin fibrillization, Alexa594 FP, 6 h | actives 0.39% (n = 280,000); note: nearly all actives have a fitted effect of over 55% in size
Target sequence (P10636 561-689 P618L limits assumed): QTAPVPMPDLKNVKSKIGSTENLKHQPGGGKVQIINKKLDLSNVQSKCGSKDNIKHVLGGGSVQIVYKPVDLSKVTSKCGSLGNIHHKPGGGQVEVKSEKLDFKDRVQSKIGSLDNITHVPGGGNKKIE
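Read-out: fluorescence polarization of Alexa 594-labeled tau (0.24 uM), 555 nm excitation, 632 nm emission. Mixtures held 15 uM unlabeled K18 P301L, compound and 20 uM heparin, pH 7 acetate buffer, incubated 6 hr at 37 C.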
Tau ThT inhib: qHTS for Inhibitors of Tau Fibril Formation, Thioflavin T Binding; Microtubule-associated protein tau (Homo sapiens), P10636; recombinant tau K18 P301L (four-repeat tau fragment), heparin-induced fibrillization, ThT fluorescence; Potency, µM (top dose mostly 57.4 µM), hits mostly inhibitors; actives 2.1% (n = 270,000); AID 1460, 2008; note: nearly all actives have a fitted effect of over 55% in size
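In this qHTS, human K18 P301L tau is incubated with compound and heparin for 6 hr at 37 C, and Thioflavin T fluorescence then reports fibril load.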
FBPA coupling cs: qHTS Assay for Inhibitors of Fructose-1,6-bisphosphate Aldolase from Giardia Lamblia: Coupling assay counterscreen | actives 0.67% (n = 290,000) | coupling enzyme system counterscreen, AmpLite Red fluorescence | activity change, negative = inhibition, % at 58.2 µM, hits read low; in the data active = activity change below about -30%
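Coupling enzymes only (glyceraldehyde-3-phosphate) + compound, at 57.5 uM final, 10 min RT; add substrate/coupling/AmpLite Red mix, 20 min RT; fluorescence ex 525/em 598 nm. Actives flag coupling-system interference.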
Numbers stand for hits; n = inactive; u = inconclusive; x = not tested or not shown; [ ] = remark or other dose. An excerpt weighted towards active compounds, which were near 2.7% of everything screened. Unless noted, calls come from the whole dose curve; as a rule, active = well fitted curve in the direction sought with a large enough effect; inconclusive = small, poorly fitted or top-dose-only effect, or another doubt; inactive = no such curve, though single readings can be large; an effect the other way counts as inactive or inconclusive.

SMILES	Tau fluor counter	Tau FP inhib	Tau ThT inhib	FBPA coupling cs
CCOC(=O)c1c(C)[nH]c(C)c1S(=O)(=O)NCC(=O)Nc1ccc(C)cc1C	n	n	n	x
Cc1cc(C)n(/N=C/c2c[nH]c3ccccc23)c(=O)c1	n	n	n	n
Cc1cccc(N2CC(C(=O)Nc3nnc(SCC(=O)Nc4nccs4)s3)CC2=O)c1 (stereo not drawn)	n	n	n	n
COc1cc(/C=C2\SC(=Nc3ccccc3)N(CCc3c[nH]c4ccccc34)C2=O)ccc1OC(C)C(=O)O (stereo not drawn)	u	n	u	n
COc1ccc(N)cc1-n1c(C)ccc1C	u	u	3.2µM	n
O=C(CSc1nc2ccccc2[nH]1)Nc1ccc2c(c1)OCCO2	n	n	u	n
CCc1ccc(NCc2cc3cc4c(cc3n(CC(=O)Nc3ccc(F)cc3)c2=O)OCCO4)cc1	u	n	n	x
CN1CC=C2C(C#N)=C(N)C(C#N)(C#N)[C@H](c3cccs3)[C@H]2C1	n	u	u	n
CCOc1ccc(NC(=O)Nc2cc(C(C)C)ccc2C)cc1	u	n	n	n
N#C/C(=C\c1ccc(-c2ccc([N+](=O)[O-])cc2)o1)C(=O)Nc1nc(-c2cccs2)cs1	u	n	2.2µM	n
Nc1c(C(=O)Nc2ccccc2Br)sc2nc(-c3cccs3)ccc12	3.2µM[quencher]	u	u	x
CC(=O)c1[nH]c(C)c(C(=O)NCc2ccc(Cl)cc2)c1C	n	n	n	x
COc1ccc(NC(=S)Nc2ccc(N)c([N+](=O)[O-])c2)cc1	u	n	15.8µM	n
COc1ccc(NC(=O)CSc2nc(-c3cccc(C)c3)[nH]c2-c2ccccc2)cc1OC	8.91µM[quencher]	n	u	x
CC(C)n1c(=O)[nH][nH]c1=S	n	u	28µM	n
CCN(CC)CCOC(=O)c1ccc(NC(=O)c2cc3cc(OC)ccc3oc2=O)cc1	n	n	u	x
Cc1cc(C)c2c(N)c(S(=O)c3ccc(C(C)(C)C)cc3)sc2n1 (stereo not drawn)	u	u	25µM	n
CN1CC=C2C(C#N)=C(N)C(C#N)(C#N)C(c3ccsc3)C2C1 (stereo not drawn)	n	u	16µM	n
O=S(=O)(NCc1ccc(Cl)cc1)c1ccc2[nH]c3c(c2c1)CCCC3	12.6µM[quencher]	n	n	x
COc1ccc(-c2nc(-c3cccs3)c(-c3cccs3)[nH]2)cc1OC	10µM[quencher]	n	u	n
Cc1ccc(CN2CCN(C3CCN(C(=O)OC(C)(C)C)CC3)C(=O)C2=O)cc1	n	n	n	x
O=C(Nc1nnc(C(F)(F)F)s1)c1ccc(Br)s1	n	n	n	-34.2
COc1ccc(-c2nn(-c3ccccc3)cc2C(=O)Nc2ccc(C(=O)O)cc2)cc1OC	x	x	x	n
CCNC(=S)N(CCc1c(C)[nH]c2ccc(Cl)cc12)Cc1ccco1	12.6µM[quencher]	u	n	n
Cn1cccc1/C=C1\SC(=S)N(NC(=O)c2cccc(Cl)c2)C1=O	u	n	3.98µM	n
SMILES	Tau fluor counter	Tau FP inhib	Tau ThT inhib	FBPA coupling cs
COc1ccc2c(c1)[nH]c1c(N3CCN(Cc4ccc5c(c4)OCO5)CC3)ncnc12	15.8µM[quencher]	n	u	n
COC(=O)c1cnn(C(=O)c2ccccc2Br)c1N	n	n	n	-37
CO[C@@H]1COC(=O)[C@@H](CCSC)NC(=O)C/C=C\[C@@H](C)COC(=O)CCC[C@H]1C	n[11.6 µM]	n[11.6 µM]	n[11.5 µM]	n
CCOC(=O)c1c(NC(=O)COc2ccc(F)cc2)sc2c1CCC(C)C2 (stereo not drawn)	n	n	u	x
COc1ccc(NC(=O)c2cc(C(C)=O)n3ccccc23)cc1Cl	28.2µM[quencher]	u	n	x
COc1ccc(-c2[nH]c(-c3ccc(OC)c(OC)c3)nc2SCC(=O)Nc2ccccc2)cc1	6.31µM[quencher]	n	n	x
Cc1c(-c2ccc(Br)cc2)nc2ccccn12	n	n	u	n
COc1ccc2c(c1)-c1nc(/N=C/c3ccccc3O)sc1CC2	u	u	31.6µM	n
CN1CCN(c2ncc3nc(-c4ccc(Cl)cc4)c(=O)n(Cc4cccs4)c3n2)CC1	x	x	x	n
Oc1ccc(Cl)cc1N=Nc1ccccc1	x	x	x	n
COCCCNc1nc2nonc2nc1N1CCN(C2CCCC2)CC1	n	n	n	n
Fc1ccc(CNCCCSc2nnnn2-c2ccccc2)cc1	n	n	n	x
N=C1/C(=C\c2ccc(-c3cccc(C(=O)O)c3)o2)C(=O)N=C2SC=C(c3ccccc3)N12	n	n	2.5µM	n
CCC12CN3CC(C)(CN(C1)C3c1ccc(O)cc1O)C2=O (stereo not drawn)	n	n	n	x
CC(C)COc1ccc(-c2nn(-c3ccccc3)cc2C(=O)Nc2nccs2)cc1	u	14µM	n	n
Cc1cc(C)nc(N/N=C/c2ccco2)n1	n	n	n	n
COc1ccc(NC(=O)c2c(NCc3ccc(N(C)C)cc3)sc3c2CCC3)cc1	u	n	15.8µM	x
Cn1cccc1/C=C1\SC(=S)N(NC(=O)c2ccccc2)C1=O	u	n	11.2µM	n
CC(=O)Nc1nc(-c2ccc([N+](=O)[O-])cc2)cs1	n	n	n	n
Cc1ccc(C(=O)NCCC(C)C)cc1NC(=O)c1nsc2ccccc12	n	n	n	x
COc1ccc(NS(=O)(=O)c2ccc(N3CCCC3)c(NC(=S)Nc3cccc(S(=O)(=O)N(C)C)c3)c2)cc1	u	u	25µM	n
COc1cc(/C=C/c2ccc3cccc(OC)c3n2)c(OC(C)=O)c([N+](=O)[O-])c1	u	u	2.8µM	n
COc1cc(/C=N/NC(=O)[C@H](Cc2c[nH]c3ccccc23)NC(=O)OCC(C)C)cc([N+](=O)[O-])c1O	u	u	14µM	n
CC(C)C(=O)NC(c1ccc([N+](=O)[O-])cc1)c1c(O)ccc2ccccc12 (stereo not drawn)	u	u	20µM	n
O=[N+]([O-])C1C(c2ccccc2)=NOC1c1ccccc1O (stereo not drawn)	x	x	x	n
COc1ccc(NC(=O)c2c(NCc3cccc(OC)c3)sc3c2CCCC3)cc1	u	n	u	x
CC(C)(C)OC(=O)[C@H](Cc1ccccc1)NC(=O)c1[nH]cnc1C(=O)Nc1cccc(Cl)c1	u	22µM	n	n
COCCn1cnc2c1-c1ccc(OC)c(c1)OC/C=C\COc1cccc-2c1	x	x	x	n
CCn1c(O)c(C2=c3ccccc3=NC2=O)c2cc(Br)ccc21	n	n	n	n
